The test has as its system PPARg homodimer (NR concentration 180 nM). Description: PBM binding z-score (relative to random genomic background probes); higher = stronger binding; sequences stand for … in GC…GCGATTGACAGCGTAGAATGAAGG
The essentials: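 The probes on custom Agilent 4×180K protein-binding microarrays were double-stranded, with 34-nt variable regions bearing direct-repeat seeds, single-nucleotide variants, half-site ablations and random human genomic background sequences. Incubation lasted 1 h with ligand-free nuclear receptor dimers in PBS pH 7.4, 2% milk, 0.02% Triton X-100, 1 mM DTT, 0.2 mg/mL BSA and 0.4 mg/ml salmon testes DNA. Antibodies against each partner (one per run) detected bound dimers, and fluorescence scans were regression-normalized. Binding z-scores take the random background probes as reference.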
Turning to CGAACTAGGTAACCAGGACAGTGAAGAGGTTGGA, the PBM binding z-score came out at 0.22.

Regarding CGAACTAGGTCAAAGGACAGTTAAAGGCGACGTA, the PBM binding z-score turned out to be 2.07.

In turn, CGAACTAGGTCAAAGGACAGTGCAAGGCGACGTA showed a PBM binding z-score of 0.639.

For CGAACTAGGTTACCAGGACAGTGAAGAGGTTGGA, the PBM binding z-score is 0.829.

Sequence CGAACTAGGTCACCAGGAGAGTGAAGAGGTTGGA showed a PBM binding z-score of 2.38.

In turn, ATATGTAGGTTAGGGTCATCCAGAAAGTAGGGAA returned a PBM binding z-score of 6.33.

Turning to CGAACTAGGTCACCCGGACAGTGAAGAGGTTGGA, the PBM binding z-score is 2.42.

Consider ATATGTAGGTTTGGGTCATTCAGAAAGTAGGGAA, for which the PBM binding z-score turned out to be 2.99.

CGAACTAGGTCAAAGGACAGGGAAAGGCGACGTA gave a PBM binding z-score of 2.31.

CGAACTAGGTCACAGGACAGTGAAAGGCGACGTA: the PBM binding z-score amounted to 2.35.

Consider CGAAATAGGTCACCAGGACAGTGAAGAGGTTGGA, for which the PBM binding z-score amounted to 1.95.

The sequence CGAACTAGGTCGAAGGACAGTGAAAGGCGACGTA displayed a PBM binding z-score of 0.0184.

As to CGAACTAGTTCAAAGGACAGTGAAAGGCGACGTA, the PBM binding z-score was determined as 0.158.

The sequence ATATGTAGGTTATGGTCATTCAGAAAGTAGGGAA had a PBM binding z-score of 1.64.

The sequence CGAACTAGGTTAAAGGACAGTGAAAGGCGACGTA returned a PBM binding z-score of 1.11.

CGAACTAGGTCAAAGGACAGAGAAAGGCGACGTA: the PBM binding z-score is 1.87.

In the case of CGAACTAGGTCACCAGGACAGTGATGAGGTTGGA, the PBM binding z-score came out at 2.34.

ATATGTAGGTTAGGGTCATGCAGAAAGTAGGGAA displayed a PBM binding z-score of 2.6.

In turn, CGAACTAGGTCAAAGGACAGTGACAGGCGACGTA showed a PBM binding z-score of 1.78.

CGTACTAGGTCAAAGGACAGTGAAAGGCGACGTA had a PBM binding z-score of 2.5.

Turning to ATACGTAGGTTAGGGTCATTCAGAAAGTAGGGAA, the PBM binding z-score stood at 3.09.

ATATGTAGGTTAGGGTCATTAAGAAAGTAGGGAA displayed a PBM binding z-score of 3.28.

The values above are taken from the supplement of paper PMC6555819.
